# The supplement of paper PMC10127200
# Where a name gives a salt, the structure may show the parent alone.
# Key:
# Assay in all cases: Euclidean distance of Cell Painting phenotypic profile (signed KS, 77 features) to DMSO centroid (dimensionless distance); 5 or 10 uM (library dependent); higher = stronger phenotypic change vs DMSO (phenoactivity)
# Details in all cases: 48 h
# [1] = test system: 786-O
# Summary of the method: (§1)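 Five cancer lines, together with a healthy fibroblast line, received library compounds for 48 h at a library-dependent 10 or 5 uM and 0.1% DMSO final. Harmony then derived 77 features from confocal 20X images (9 fields/well) of the stained cells, scoring each as a signed Kolmogorov-Smirnov statistic against same-plate vehicle wells. After plate-position correction, correlation weighting and replicate averaging at the top dose, phenoactivity was taken as each profile's Euclidean distance to the median vehicle profile.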
# [2] = test system: A549
# Summary of the method: as §1
# [3] = test system: DU145
# Summary of the method: as §1
# [4] = test system: FB
# Summary of the method: as §1
# [5] = test system: HEPG2
# Summary of the method: as §1
# [6] = test system: OVCAR4
# Summary of the method: as §1
SMILES,Euclidean distance [1],Euclidean distance [2],Euclidean distance [3],Euclidean distance [4],Euclidean distance [5],Euclidean distance [6]
CC(=O)Nc1cccc(-n2c(=O)n(C3CC3)c(=O)c3c(Nc4ccc(I)cc4F)n(C)c(=O)c(C)c32)c1,3.52,3.28,3.33,3.79,1.56,1.94
NS(=O)(=O)c1ccc(NC(=O)Nc2ccc(F)cc2)cc1,0.711,1.08,1.36,1.37,1.44,0.718
O=C1c2c(O)cc(O)cc2OC(c2ccc(O)c(O)c2)C1O (configuration not stated) [Taxifolin (Dihydroquercetin)],1.12,0.542,1.09,1.25,0.834,0.517
CCN(CC)C(=S)SSC(=S)N(CC)CC [Disulfiram],1.95,1.78,1.34,2.84,0.547,1.32
Cc1c(N)c(=O)n(-c2ccccc2)n1C [4-Aminoantipyrine],1.29,0.968,1.5,0.907,0.845,1.32
OC1(c2ccc(Cl)c(C(F)(F)F)c2)CCN(CCCC(c2ccc(F)cc2)c2ccc(F)cc2)CC1 [Penfluridol],4.2,4.66,5.91,3.4,4.97,4.03
O=C1C(CC[S+]([O-])c2ccccc2)C(=O)N(c2ccccc2)N1c1ccccc1 (racemic) [(+/-)-Sulfinpyrazone],1.01,1.79,1.38,1.22,0.755,0.993
COCCNCCc1cccc(Nc2ncc3c(n2)-c2ccccc2[C@H](c2ccccc2F)C3)c1 [Derazantinib(ARQ-087)],6.37,4.25,5.6,3.69,4.56,4
NS(=O)(=O)NCCNc1nonc1/C(=N/O)Nc1ccc(F)c(Br)c1,1.34,1.13,1.07,1.35,0.971,0.884
CC1=C[C@H](O)CC(C)(C)[C@H]1/C=C/C(C)=C/C=C/C(C)=C/C=C/C=C(C)/C=C/C=C(C)/C=C/C1=C(C)C[C@@H](O)CC1(C)C [lutein],0.901,0.452,1.78,0.947,1.18,1
Cc1cccc(Nc2nc(-c3ccncc3)cs2)c1,3.35,3.77,4.06,3.02,1.11,1.73
CCN(CCCc1ccccc1)CCCc1ccccc1 [Alverine Citrate],0.97,1.06,1.22,1.12,0.789,1.01
COc1ccc2c(c1)c(CC(=O)N1CCOCC1)c(C)n2C(=O)c1ccc(Cl)cc1,0.785,0.772,0.859,0.741,0.95,0.74
CCOc1cc2ncc(C#N)c(Nc3ccc(OCc4ccccn4)c(Cl)c3)c2cc1NC(=O)/C=C/CN(C)C [Neratinib (HKI-272)],2.26,2.39,2.02,4.01,0.96,2.16
Nc1c(Br)cc(Br)cc1CN[C@H]1CC[C@H](O)CC1 [Ambroxol],1.17,0.59,0.867,0.611,0.645,0.78
C[C@H](CCC(=O)O)[C@H]1CC[C@H]2[C@@H]3C[C@H](O)[C@@H]4C[C@H](O)CC[C@]4(C)[C@H]3CC[C@]12C [Hyodeoxycholic acid (HDCA)],1.08,0.973,0.585,0.898,0.401,1.37
Cc1cc(NS(=O)(=O)c2ccc(N)cc2)no1 [Sulfamethoxazole sodium],1.09,0.64,1.01,0.902,0.561,1.28
CNC(=O)c1ccc(C)c(-n2c(C)cc(OCc3ccc(F)cc3F)c(Br)c2=O)c1,1.33,1.29,0.844,1.55,1.94,1.07
O=C(Nc1cc(C(F)(F)F)cc(C(F)(F)F)c1)c1cc(Cl)ccc1O,0.884,0.772,1.02,1.14,0.971,1.48
O=C(O)c1cc(=O)c2ccccc2o1 [Chromocarb],1.02,0.437,0.751,1.04,0.887,0.727
CCC(=O)O[C@]1(C(=O)CCl)[C@@H](C)C[C@H]2[C@@H]3CCC4=CC(=O)C=C[C@]4(C)[C@@]3(F)[C@@H](O)C[C@@]21C [Clobetasol propionate],1.31,2.17,2.55,2.08,0.79,1.96
COc1ccc(CC2c3cc(OC)c(OC)cc3CC[N+]2(C)CCC(=O)OCCCCCOC(=O)CC[N+]2(C)CCc3cc(OC)c(OC)cc3C2Cc2ccc(OC)c(OC)c2)cc1OC (configuration not stated) [Atracurium Besylate],1.83,0.711,1.16,0.918,1.14,1.51
C=CCNC1=C2C[C@@H](C)C[C@H](OC)[C@H](O)[C@@H](C)/C=C(\C)[C@H](OC(N)=O)[C@@H](OC)/C=C\C=C(/C)C(=O)NC(=CC1=O)C2=O,2.85,2.95,4.51,3.47,3.86,2.72
CC(C)(C(=O)c1cccnc1)c1cccnc1 [Metyrapone],1.56,1.55,0.902,1.36,0.932,1.85

SMILES,Euclidean distance [1],Euclidean distance [2],Euclidean distance [3],Euclidean distance [4],Euclidean distance [5],Euclidean distance [6]
Cn1cncc1[C@@](N)(c1ccc(Cl)cc1)c1ccc2c(c1)c(-c1cccc(Cl)c1)cc(=O)n2C [Tipifarnib],2.23,2.94,2.5,2.31,1.91,2.15
Cc1cc2c(cc1S(N)(=O)=O)S(=O)(=O)CCC2 [Meticrane],0.951,0.864,2.26,0.946,1.17,0.99
COc1cc2ncnc(Nc3ccc(F)c(Cl)c3)c2cc1OCCCN1CCOCC1 [Gefitinib hydrochloride],1.01,1.23,1.18,0.779,0.482,1.31
O=C(O)c1cc(-c2ccc(F)cc2F)ccc1O [Diflunisal],1.47,0.745,1.05,1.06,0.706,1.71
O=C1OC2(c3ccc(O)cc3Oc3cc(O)ccc32)c2ccccc21 [Fluorescein],0.775,0.447,0.83,0.881,1.12,1.27
COc1ccc2cc1Oc1ccc(cc1)C[C@H]1c3cc(c(OC)cc3CCN1C)Oc1c(O)c(OC)cc3c1[C@H](C2)N(C)CC3 [Fangchinoline],4.67,4.12,3.78,4.61,5.01,4.4
COc1cc2nc(N3CCN(C(=O)C4CCCO4)CC3)nc(N)c2cc1OC (configuration not stated) [Terazosin HCl],1.12,0.699,0.618,1.15,1.33,1.01
O=C1C(N(CO)C(=O)NCO)N(CO)C(=O)N1CO (configuration not stated) [Diazolidinyl urea],0.723,0.505,1.01,0.783,0.465,0.927
O=C(O)C(Cc1c[nH]c2ccccc12)N1C(=O)c2ccccc2C1=O (configuration not stated),0.991,0.979,0.681,0.852,0.417,0.641
O=C(Cn1cnnn1)N[C@@H]1C(=O)N2C(C(=O)O)=C(CSc3nncs3)CS[C@H]12 [Ceftezole sodium],0.633,1.39,1.36,0.846,0.929,0.929
CNC[C@H](O)c1ccc(O)c(O)c1 [Epinephrine bitartrate],0.553,0.655,0.818,0.827,0.637,0.577
CCCCCCOC(=O)NC(=N)c1ccc(NCc2nc3cc(C(=O)N(CCC(=O)OCC)c4ccccn4)ccc3n2C)cc1 [Dabigatran Etexilate],1.9,1.35,1.17,1.58,1.58,1.47
O=C(Nc1ccc(Oc2ccc(Cl)cc2)c(Cl)c1)c1cc(I)cc(I)c1O [Rafoxanide],1.36,1.72,1.23,1.19,1.44,1.54
Cn1c(=O)c(F)c(Nc2ccc(I)cc2F)c2c(=O)n(C[C@@H](O)CO)cnc21,3.48,2.45,3.23,4.03,2.21,2.01
CO[C@@H]1[C@@H](OC(N)=O)[C@@H](O)[C@H](Oc2ccc3c(O)c(NC(=O)c4ccc(O)c(CC=C(C)C)c4)c(=O)oc3c2C)OC1(C)C [Novobiocin Sodium],0.865,0.868,0.814,1.04,0.385,1.19
CC(=O)OCC(=O)[C@@]12OC(C)(C)O[C@@H]1C[C@H]1[C@@H]3C[C@H](F)C4=CC(=O)C=C[C@]4(C)[C@@]3(F)[C@@H](O)C[C@@]12C [Fluocinonide],1.34,2.13,2.47,1.51,0.846,1.99
C=C[C@@H]1C[C@]1(NC(=O)[C@@H]1C[C@@H](Oc2ncc(OC)c3ccc(Cl)cc23)CN1C(=O)[C@@H](NC(=O)OC(C)(C)C)C(C)(C)C)C(=O)NS(=O)(=O)C1CC1 [Asunaprevir],1.27,1.49,0.966,0.784,0.47,1.08
Oc1cc(O)c2c(c1)O[C@H](c1ccc(O)c(O)c1)[C@H](O)C2 [(-)Epicatechin],1.1,0.627,0.705,1.15,0.982,1.04
O=C(/C=C/c1cccc(S(=O)(=O)Nc2ccccc2)c1)NO [Belinostat (PXD101)],1.71,2.39,2.38,1.82,1.99,1.12
CC1(C)OC[C@@H](COC(=O)CCc2ccc(OC[C@@H](O)CNCCNC(=O)N3CCOCC3)cc2)O1 [Landiolol hydrochloride],1.18,0.835,1.25,1.04,0.692,1.25
Cc1cc2ncnn2cc1Nc1ncc2c(n1)n(C1CCOCC1)c(=O)n2C,1.35,1.07,1.33,1.79,0.714,0.718
CC(C)(O/N=C(\C(=O)N[C@@H]1C(=O)N2C(C(=O)[O-])=C(C[n+]3ccccc3)CS[C@H]12)c1csc(N)n1)C(=O)O [Ceftazidime],1.39,0.613,0.815,1.06,0.385,1.62
COc1ccccc1OCC(O)COC(N)=O (configuration not stated) [Methocarbamol],1.4,0.507,1.06,0.751,1.83,0.907
